Results taken from PubChem BioAssay (EPA / NIEHS).
Records with an inconclusive call do not appear. Activity calls are given as the source filed them. The calls were made as follows: active = hit-call score of the fitted dose curve at least 0.9, where 1 is the maximum; inconclusive = response in the unintended direction; inactive = score below 0.9.

molecular target: Androgen receptor (Homo sapiens) (UniProt P10275); experiment: ATG_AR_TRANS: Attagene TRANS-FACTORIAL HepG2 Assay for human Androgen Receptor (AR) (AID 2282973); conditions: HepG2 Attagene TRANS-FACTORIAL AR reporter transcription
In short: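 Transcriptional activity of an exogenous AR–Gal4 fusion read as GAL4-UAS reporter transcript levels in transfected human HepG2 cells after 24 h dosing. Detection via RT-PCR, 6-FAM labelling, HpaI digest and capillary electrophoresis; increase over DMSO baseline.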

Chain of Androgen receptor (Homo sapiens) (P10275 whole entry, looked up, the tested form may be a part): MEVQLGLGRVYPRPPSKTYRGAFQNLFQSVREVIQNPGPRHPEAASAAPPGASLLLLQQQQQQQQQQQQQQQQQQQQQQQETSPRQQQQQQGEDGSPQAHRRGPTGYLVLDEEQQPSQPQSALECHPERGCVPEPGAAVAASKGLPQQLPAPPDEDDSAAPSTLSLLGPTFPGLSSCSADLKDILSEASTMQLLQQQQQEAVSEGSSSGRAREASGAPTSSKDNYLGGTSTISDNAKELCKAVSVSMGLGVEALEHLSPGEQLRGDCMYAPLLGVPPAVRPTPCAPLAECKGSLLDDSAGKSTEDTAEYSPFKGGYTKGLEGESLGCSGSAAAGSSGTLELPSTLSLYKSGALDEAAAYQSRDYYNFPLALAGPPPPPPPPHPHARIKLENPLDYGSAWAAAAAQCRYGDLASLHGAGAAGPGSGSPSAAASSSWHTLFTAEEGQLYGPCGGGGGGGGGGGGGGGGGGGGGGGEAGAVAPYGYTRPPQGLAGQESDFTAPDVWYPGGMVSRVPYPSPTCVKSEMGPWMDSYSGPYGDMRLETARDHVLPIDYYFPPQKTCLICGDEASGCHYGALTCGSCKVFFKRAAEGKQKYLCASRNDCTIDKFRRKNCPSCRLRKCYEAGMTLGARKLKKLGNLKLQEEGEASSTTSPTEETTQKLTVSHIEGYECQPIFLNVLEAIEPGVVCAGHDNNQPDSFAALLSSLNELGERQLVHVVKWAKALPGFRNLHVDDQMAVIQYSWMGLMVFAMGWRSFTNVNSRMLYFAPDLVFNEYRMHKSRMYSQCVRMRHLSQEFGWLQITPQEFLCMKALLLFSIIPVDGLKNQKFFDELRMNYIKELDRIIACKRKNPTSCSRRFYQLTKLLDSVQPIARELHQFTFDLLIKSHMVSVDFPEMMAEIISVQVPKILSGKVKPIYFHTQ

outcome, inactive:
CC(C=O)Cc1ccc(C(C)(C)C)cc1 (centres undefined)
C#CC(C)N(C)C(=O)Nc1ccc(Cl)cc1 (centres undefined)
O=C1OC(=O)C(F)(F)C1(F)F
C=CC(=O)OCCCCCCCC(C)C
CC(=O)O[C@@H]1CC2CCC1(C)C2(C)C (some centres undefined)
OC[C@H]1O[C@@H](O[C@H]2[C@H](O)[C@@H](O)[C@H](O)O[C@@H]2CO)[C@H](O)[C@@H](O)[C@H]1O
Cc1cc(=O)[nH]c(C(C)C)n1
O=C1Cc2ccccc2N1c1c(Cl)cccc1Cl
BrCc1cccc(Oc2ccccc2)c1
CC(=O)O[C@@H]1C[C@@H]2CC[C@@]1(C)C2(C)C
CC1=CP(=O)(c2ccccc2)CC1 (centres undefined)
Oc1ccc(-c2ccccc2)c(Cl)c1
CCCCCCCCSCCO
CC(O)COc1ccccc1 (centres undefined)
Oc1cc2ccccc2cc1O
COCC1CCC(CO)CC1 (centres undefined)
CC(=O)c1ccc[nH]1
COC(=O)c1ccc([N+](=O)[O-])cc1
c1ccc(-c2ccccc2-c2ccccc2)cc1
Nc1cc([N+](=O)[O-])ccc1Cl
CN(C)Cc1ccccc1O
O=S(=O)(O)c1cc(S(=O)(=O)O)c2ccc3c(S(=O)(=O)O)cc(S(=O)(=O)O)c4ccc1c2c43
C=CC(F)(F)C(F)(F)C(F)(F)C(F)(F)F
CC(=O)Nc1ccc(S(N)(=O)=O)cc1
O=C1CCCCCCCCCCCC(=O)OCCO1
O=C1OCc2ccccc21
COc1ccc(C(=O)c2ccccc2)c(O)c1
CCc1ccc(C(c2ccc(CC)cc2)C(Cl)Cl)cc1
CCCC1CCOC(C)S1 (centres undefined)
CC=C(C)C(C)=O
Cc1ccc(S(=O)(=O)Oc2ccc(N=Nc3ccc(-c4ccc(N=Nc5c(O)ccc6cc(S(=O)(=O)O)cc(S(=O)(=O)O)c56)c(C)c4)cc3C)cc2)cc1
CCCCCCCOC(=O)c1ccccc1C(=O)OCCCCCCC
N[C@H]1C(O)O[C@H](CO)[C@H](O)[C@@H]1O (some centres undefined)
OCCCS
CC(C)(C)NC(N)=O
CCCCCCCC1CCCC1=O (centres undefined)
Cc1c(C(=O)c2c[nH]n(C)c2=O)ccc(S(C)(=O)=O)c1C1=NOCC1
Cc1cc(C)c(S(=O)(=O)O)cc1N=Nc1cc(S(=O)(=O)O)c2ccccc2c1O
C=CC/C=C/C/C=C/C/C=C/C
